We go through 27 compounds from PubChem BioAssay AID743365 (National Center for Advancing Translational Sciences (NCATS), 2014).

This assay in a line: qHTS profiling of inhibitors of Plasmodium falciparum (DD2) proliferation (acoustic dispense). Particulars: P. falciparum Dd2 in erythrocytes, SYBR Green DNA, 72 h; at 49.8 µM (top of the series) unless noted. In general terms: Quantitative high-throughput screening tests each substance at several concentrations.
Take `COC(=O)c1ccc2c(C(=Nc3ccc(N(C)C(=O)CN4CCN(C)CC4)cc3)c3ccccc3)c(O)[nH]c2c1`: the parasite growth, lower = inhibition was found to be 14.8%.
With `COc1ccc2cc3[n+](cc2c1OC)CCc1cc2c(cc1-3)OCO2` the figure was -0.889%.
With `COc1ncnc(NS(=O)(=O)c2ccc(N)cc2)c1OC` the figure was 114%; with `CO[C@@H]1C(N(C)C(=O)c2ccccc2)C[C@H]2O[C@]1(C)n1c3ccccc3c3c4c(c5c6ccccc6n2c5c31)C(=O)NC4=O` (some centres not stated), 10.1%; with `COC1=C2C[C@@H](C)C[C@H](OC)[C@@H](O)[C@@H](C)C=C(C)[C@H](OC(N)=O)[C@@H](OC)C=CC=C(C)C(=O)NC(=CC1=O)C2=O`, -0.39%.
With `Cc1cn(-c2cc(NC(=O)c3ccc(C)c(Nc4nccc(-c5cccnc5)n4)c3)cc(C(F)(F)F)c2)cn1` the figure was 7.6%; with `O[C@H](c1cc(C(F)(F)F)nc2c(C(F)(F)F)cccc12)[C@H]1CCCCN1`, 0.891% [at 23.2 µM].
In the case of `C=CCNC1=C2C[C@@H](C)C[C@H](OC)[C@@H](O)[C@@H](C)C=C(C)[C@H](OC(N)=O)[C@@H](OC)C=CC=C(C)C(=O)NC(=CC1=O)C2=O`, the parasite growth, lower = inhibition was determined as 0.49%.
For `CCc1cc(Nc2nccc(-c3c(-c4ccc(OC)c(C(=O)Nc5c(F)cccc5F)c4)nc4ccccn34)n2)c(OC)cc1N1CCC(N2CCN(S(C)(=O)=O)CC2)CC1`, the parasite growth, lower = inhibition was -0.192%.
For `CO[C@H]1O[C@@H]2O[C@@]3(C)CC[C@@H]4[C@@H](C)CC[C@@H]([C@H]1C)[C@@]24OO3`, the parasite growth, lower = inhibition is -0.475%.
With `Cc1cnc(Nc2ccc(CN3CCOCC3)cc2)nc1Nc1cccc(S(=O)(=O)NC(C)(C)C)c1` the figure was 0.192%; with `COc1ccc(-c2cc3c(C)nc(N)nc3n(C3CCC(OCCO)CC3)c2=O)cn1` (configuration not stated), -0.346%; with `CC(C)Oc1cc(Nc2nc(N[C@@H](C)c3ccc(F)cn3)ncc2Cl)[nH]n1`, 3.28%.
Under `COc1cc([C@@H]2c3cc4c(cc3[C@@H](O[C@@H]3O[C@@H]5CO[C@@H](c6cccs6)O[C@@H]5[C@H](O)[C@@H]3O)[C@H]3COC(=O)[C@H]23)OCO4)cc(OC)c1O` stands -0.345%.
With `NC1CCC(Nc2nc(Nc3ccc(C(=O)N4CCCCC4)cc3)c3ncn(-c4cccc(F)c4)c3n2)CC1` (configuration not stated) the figure was -0.359%.
`C[C@H](Cn1cnc2c(N)ncnc21)OCP(=O)(O)O`: the parasite growth, lower = inhibition was determined as 98%.
Under `CC(C)[C@H](C(=O)Nc1ccc(C(=O)NO)cc1)c1ccccc1` stands 0.408%; under `Cn1c(=O)n(-c2ccc(C(C)(C)C#N)cc2)c2c3cc(-c4cnc5ccccc5c4)ccc3ncc21`, 1%; under `CCN[C@H]1C[C@H](C)S(=O)(=O)c2sc(S(N)(=O)=O)cc21`, 0.306%.
Under `CSc1cccc(Nc2ncc3cc(-c4c(Cl)cccc4Cl)c(=O)n(C)c3n2)c1` stands 3.85%; under `FC(F)c1nc2ccccc2n1-c1nc(N2CCOCC2)nc(N2CCOCC2)n1`, 0.937%.
Under `C#Cc1cccc(Nc2ncnc3cc(OC)c(OCCCCCCC(=O)NO)cc23)c1` stands -0.648%; under `CCCC[C@@H]1C[C@@H](C(=O)NC([C@H](C)Cl)[C@H]2O[C@H](S)[C@H](O)[C@@H](O)[C@@H]2O)N(C)C1` (some centres not stated), 20.5%; under `CC[C@@]1(O)C[C@H](O[C@H]2C[C@H](N(C)C)[C@H](O[C@H]3C[C@H](O)[C@H](O[C@H]4CCC(=O)[C@H](C)O4)[C@H](C)O3)[C@H](C)O2)c2c(cc3c(c2O)C(=O)c2c(O)cccc2C3=O)[C@@H]1C(=O)OC`, -1.21%.
Consider `CCCCN(CCCC)CCC(O)c1cc2c(Cl)cc(Cl)cc2c2cc(C(F)(F)F)ccc12` (configuration not stated), for which the parasite growth, lower = inhibition was -0.281% [at 23.2 µM].
With `CCCCN(CCCC)CC(O)c1cc(Cl)cc2c1-c1ccc(Cl)cc1C2=Cc1ccc(Cl)cc1` (configuration not stated) the figure was -0.158%.
As for `CCCCCCOC(=O)C1(O)CC2OC1(C)n1c3ccccc3c3c4c(c5c6ccccc6n2c5c31)C(=O)NC4` (configuration not stated), the parasite growth, lower = inhibition worked out at 89.2% [at 1.88 µM].
